In PubChem BioAssay (EPA / NIEHS):
Inconclusive results are not listed. The source made the active and inactive calls. The calls were made as follows, unless noted: active = hit-call score of the fitted dose curve at least 0.9, where 1 is the maximum; inconclusive = response in the unintended direction; inactive = score below 0.9.

Tests used:
[1] = biological target: human Caspase 5 (CASP5), CASP5 (gene 838) (UniProt P51878); experiment: NVS_ENZ_hCASP5: NovaScreen (NVS) Enzymatic Assay for human Caspase 5 (CASP5) (AID 2283137)
Chain of human Caspase 5 (CASP5), CASP5 (gene 838) (P51878 whole entry, looked up): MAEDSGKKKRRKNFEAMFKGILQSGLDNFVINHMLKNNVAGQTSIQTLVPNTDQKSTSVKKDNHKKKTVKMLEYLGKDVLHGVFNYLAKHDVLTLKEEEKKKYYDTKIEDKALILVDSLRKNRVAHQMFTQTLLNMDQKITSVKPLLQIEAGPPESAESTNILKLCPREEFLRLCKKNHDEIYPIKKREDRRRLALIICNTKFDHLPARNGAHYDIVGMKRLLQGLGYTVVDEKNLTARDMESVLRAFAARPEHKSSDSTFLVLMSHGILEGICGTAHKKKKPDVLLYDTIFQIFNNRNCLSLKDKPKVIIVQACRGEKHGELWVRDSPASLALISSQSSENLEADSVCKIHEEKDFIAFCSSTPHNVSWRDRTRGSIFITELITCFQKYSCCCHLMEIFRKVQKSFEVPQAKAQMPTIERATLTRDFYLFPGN
Experimental: NVS_ENZ_hCASP5 is a biochemical, single-readout assay that uses extracted gene-proteins from E. coli in a cell-free assay. Measurements were taken 2 hours after chemical dosing in a 96-well plate.NVS_ENZ_hCASP5 is one of one assay component(s) measured or calculated from the NVS_ENZ_hCASP5 assay. It is designed to make measurements of enzyme activity, a form of enzyme reporter, as detected with fluorescence intensity signals by Fluorescence technology.Data from the assay component NVS_ENZ_hCASP5 was analyzed into 1 assay endpoint. This assay endpoint, NVS_ENZ_hCASP5, was analyzed in the positive analysis fitting direction relative to DMSO as the negative control and baseline of activity. Using a type of enzyme reporter, loss-of-signal activity can be used to understand changes in the enzymatic activity as they relate to the gene CASP5. Furthermore, this assay endpoint can be referred to as a primary readout, because this assay has produced multiple assay endpoints where this one serves a enzymatic activity function. To generalize the intended target to other relatable targets, this assay endpoint is annotated to the protease intended target family, where the subfamily is cysteine protease.
Binding assays used specific radioligands (tritiated, iodinated) with non-radioactive competitive displacement ligands in agonist or antagonist protocols (as indicated) and various reference compounds and inhibitors to titrate specific binding to receptors and transporters. Most enzyme assays (CYPs, kinases, phosphatases, proteases, HDACs) used recombinant protein and specific substrates (fluorescence mostly, some colorimetric and radioactive) and inhibitors, followed by a biochemical separation of substrate and product. All assays for the biochemical HTS were initially run in duplicate at a single concentration (10 uM for CYP450 assays and 25 uM for all others). […]

[2] = biological target: Cytochrome P450 2C19 (Homo sapiens) (UniProt P33261); experiment: NVS_ADME_hCYP2C19: NovaScreen (NVS) CYP450-related Enzyme Activity (ADME) Assay for human CYP2C19 (AID 2283113);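 also: potency for inhibition seen as loss of fluorescent signal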
In short: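 Chemicals first screened in duplicate at 10 uM against recombinant human enzyme produced in insect cells; confirmed actives then run as concentration series. Fluorogenic substrate turnover read by fluorescence after 1 h, normalised to acetonitrile.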

[3] = biological target: rat CYP2A1, Cyp2a1 (gene 24894) (UniProt P11711); experiment: NVS_ADME_rCYP2A1: NovaScreen (NVS) CYP450-related Enzyme Activity (ADME) Assay for rat CYP2A1 (AID 2283114; active = hit-call score of the fitted dose curve at least 0.9, where 1 is the maximum; inactive = score below 0.9)
Chain of rat CYP2A1, Cyp2a1 (gene 24894) (P11711 whole entry, looked up): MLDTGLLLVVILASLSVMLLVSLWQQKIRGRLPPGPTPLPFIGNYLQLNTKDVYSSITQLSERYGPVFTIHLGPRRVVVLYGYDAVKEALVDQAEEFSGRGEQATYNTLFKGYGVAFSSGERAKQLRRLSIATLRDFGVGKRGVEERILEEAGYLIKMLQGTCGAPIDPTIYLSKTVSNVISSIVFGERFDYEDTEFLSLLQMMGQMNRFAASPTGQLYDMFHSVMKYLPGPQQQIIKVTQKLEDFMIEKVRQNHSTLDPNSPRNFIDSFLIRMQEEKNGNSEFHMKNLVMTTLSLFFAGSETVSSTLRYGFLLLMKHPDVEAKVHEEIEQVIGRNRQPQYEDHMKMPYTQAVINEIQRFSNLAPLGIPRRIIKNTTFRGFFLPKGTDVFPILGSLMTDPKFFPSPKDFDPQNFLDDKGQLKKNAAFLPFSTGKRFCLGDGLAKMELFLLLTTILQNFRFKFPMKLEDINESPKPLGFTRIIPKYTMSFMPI
In short: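 Recombinant rat CYP2A1, cell-free, fluorogenic substrate turnover read by fluorescence intensity 0.75 h after dosing. Primary screen at 10 uM in duplicate; actives rerun as concentration-response up to 20 uM; loss of signal versus acetonitrile control.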

[4] = biological target: rat CYP2C13, Cyp2c13 (gene 171521) (UniProt P20814); experiment: NVS_ADME_rCYP2C13: NovaScreen (NVS) CYP450-related Enzyme Activity (ADME) Assay for rat CYP2C13 (AID 2283121)
Chain of rat CYP2C13, Cyp2c13 (gene 171521) (P20814 whole entry, looked up): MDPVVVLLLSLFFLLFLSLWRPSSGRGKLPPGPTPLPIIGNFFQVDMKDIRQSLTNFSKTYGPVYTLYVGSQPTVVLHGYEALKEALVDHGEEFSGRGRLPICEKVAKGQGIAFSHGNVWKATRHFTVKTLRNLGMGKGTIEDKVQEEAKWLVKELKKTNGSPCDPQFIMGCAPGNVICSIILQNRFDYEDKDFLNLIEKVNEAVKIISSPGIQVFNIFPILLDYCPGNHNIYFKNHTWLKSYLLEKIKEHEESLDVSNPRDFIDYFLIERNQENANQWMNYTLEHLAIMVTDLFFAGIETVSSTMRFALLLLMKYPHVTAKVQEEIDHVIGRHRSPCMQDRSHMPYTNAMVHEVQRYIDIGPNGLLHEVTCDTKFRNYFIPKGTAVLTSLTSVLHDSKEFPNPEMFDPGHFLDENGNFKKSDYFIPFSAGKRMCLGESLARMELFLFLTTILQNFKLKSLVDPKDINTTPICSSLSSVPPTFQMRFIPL
Experimental: NVS_ADME_rCYP2C13 is a biochemical, single-readout assay that uses extracted gene-proteins in a cell-free assay. Measurements were taken 0.75 hour after chemical dosing in a 96-well plate.NVS_ADME_rCYP2C13 is one of one assay component(s) measured or calculated from the NVS_ADME_rCYP2C13 assay. It is designed to make measurements of enzyme activity, a form of enzyme reporter, as detected with fluorescence intensity signals by Fluorescence technology.Data from the assay component NVS_ADME_rCYP2C13 was analyzed into 1 assay endpoint. This assay endpoint, NVS_ADME_rCYP2C13, was analyzed in the positive analysis fitting direction relative to Acetonitrile as the negative control and baseline of activity. Using a type of enzyme reporter, loss-of-signal activity can be used to understand changes in the enzymatic activity as they relate to the gene Cyp2c13. Furthermore, this assay endpoint can be referred to as a primary readout, because this assay has produced multiple assay endpoints where this one serves a enzymatic activity function. To generalize the intended target to other relatable targets, this assay endpoint is annotated to the cyp intended target family, where the subfamily is xenobiotic metabolism. […]

[5] = biological target: human Ephrin type-A Receptor 1 (EphA1), EPHA1 (gene 2041) (UniProt P21709); experiment: NVS_ENZ_hEphA1: NovaScreen (NVS) Enzymatic Assay for human Ephrin type-A Receptor 1 (EphA1) (AID 2283158);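 also: activity is signal loss versus DMSO meaning EphA1 kinase inhibition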
Chain of human Ephrin type-A Receptor 1 (EphA1), EPHA1 (gene 2041) (P21709 whole entry, looked up): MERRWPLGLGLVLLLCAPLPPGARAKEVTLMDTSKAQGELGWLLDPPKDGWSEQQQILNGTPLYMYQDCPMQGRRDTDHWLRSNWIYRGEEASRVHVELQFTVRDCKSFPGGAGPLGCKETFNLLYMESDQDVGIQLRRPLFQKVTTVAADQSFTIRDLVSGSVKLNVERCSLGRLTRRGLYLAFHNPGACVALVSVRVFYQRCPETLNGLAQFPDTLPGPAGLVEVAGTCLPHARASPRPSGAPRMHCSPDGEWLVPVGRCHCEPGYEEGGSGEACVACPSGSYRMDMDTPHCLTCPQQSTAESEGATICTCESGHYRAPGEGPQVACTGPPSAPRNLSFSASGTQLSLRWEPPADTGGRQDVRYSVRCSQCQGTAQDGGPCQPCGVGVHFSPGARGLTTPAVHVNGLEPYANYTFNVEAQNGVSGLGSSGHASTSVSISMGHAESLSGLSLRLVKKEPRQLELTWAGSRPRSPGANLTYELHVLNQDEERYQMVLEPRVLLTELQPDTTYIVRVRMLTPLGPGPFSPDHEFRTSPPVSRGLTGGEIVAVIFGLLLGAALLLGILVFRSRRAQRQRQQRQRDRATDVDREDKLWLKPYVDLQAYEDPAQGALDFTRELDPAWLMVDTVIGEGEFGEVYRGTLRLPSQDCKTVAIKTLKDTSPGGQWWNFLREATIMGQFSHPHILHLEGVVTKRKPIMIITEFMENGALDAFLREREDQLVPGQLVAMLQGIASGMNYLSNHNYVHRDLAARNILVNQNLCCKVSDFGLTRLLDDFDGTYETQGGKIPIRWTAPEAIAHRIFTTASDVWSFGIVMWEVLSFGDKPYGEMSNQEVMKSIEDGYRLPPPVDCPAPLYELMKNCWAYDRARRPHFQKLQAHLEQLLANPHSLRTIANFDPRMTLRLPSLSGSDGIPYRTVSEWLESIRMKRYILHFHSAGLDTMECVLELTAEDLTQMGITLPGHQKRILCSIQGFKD
In short: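 Biochemical kinase assay run cell-free; 1 h incubation; readout is fluorescence with mobility-shift separation of product. Concentration-response up to 50 uM for actives from a 25 uM screen.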

[6] = biological target: human Beta-secretase (BACE), BACE1 (gene 23621) (UniProt P56817); experiment: NVS_ENZ_hBACE: NovaScreen (NVS) Enzymatic Assay for human Beta-secretase (BACE) (AID 2283140);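 also: hits are inhibitors that reduce fluorescent substrate signal versus DMSO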
Chain of human Beta-secretase (BACE), BACE1 (gene 23621) (P56817 whole entry, looked up): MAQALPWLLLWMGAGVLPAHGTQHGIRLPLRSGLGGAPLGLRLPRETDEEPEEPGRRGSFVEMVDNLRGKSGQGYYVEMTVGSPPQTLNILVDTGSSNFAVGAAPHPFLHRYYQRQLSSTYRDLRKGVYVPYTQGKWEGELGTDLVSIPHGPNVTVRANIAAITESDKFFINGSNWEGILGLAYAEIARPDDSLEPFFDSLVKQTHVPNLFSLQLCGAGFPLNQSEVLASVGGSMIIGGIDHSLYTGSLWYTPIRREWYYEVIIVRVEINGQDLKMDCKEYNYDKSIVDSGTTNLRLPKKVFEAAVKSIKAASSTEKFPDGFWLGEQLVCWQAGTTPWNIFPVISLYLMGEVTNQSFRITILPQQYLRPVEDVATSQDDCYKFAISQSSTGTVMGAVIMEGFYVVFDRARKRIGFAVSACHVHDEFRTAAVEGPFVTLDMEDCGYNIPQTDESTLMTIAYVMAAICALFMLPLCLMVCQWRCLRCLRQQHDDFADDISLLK
In short: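 Cell-free fluorescence-intensity assay of recombinant BACE1 expressed in SF9 cells, read 1 hour after dosing. Loss of signal indicates reduced protease activity, fitted relative to DMSO negative control. Primary screen at 25 uM in duplicate; actives followed in concentration series.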

[7] = biological target: human Dual Specificity Protein Phosphatase 3 (DUSP3), DUSP3 (gene 1845) (UniProt P51452); experiment: NVS_ENZ_hDUSP3: NovaScreen (NVS) Enzymatic Assay for human Dual Specificity Protein Phosphatase 3 (DUSP3) (AID 2283152);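 also: phosphatase activity of recombinant human DUSP3 on a fluorogenic substrate without cells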
Chain of human Dual Specificity Protein Phosphatase 3 (DUSP3), DUSP3 (gene 1845) (P51452 whole entry, looked up): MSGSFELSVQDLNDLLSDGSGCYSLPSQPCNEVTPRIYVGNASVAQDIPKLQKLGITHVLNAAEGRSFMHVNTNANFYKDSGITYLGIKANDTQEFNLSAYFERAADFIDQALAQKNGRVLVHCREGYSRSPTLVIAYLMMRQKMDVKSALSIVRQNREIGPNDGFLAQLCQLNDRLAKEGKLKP
In short: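 Cell-free assay with recombinant human DUSP3 and fluorogenic substrate, read by fluorescence intensity. Primary screen ran duplicate at 25 uM; actives followed up in concentration series; loss of signal versus DMSO scored.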

[8] = biological target: human CYP2C9, CYP2C9 (gene 1559) (UniProt P11712); experiment: NVS_ADME_hCYP2C9: NovaScreen (NVS) CYP450-related Enzyme Activity (ADME) Assay for human CYP2C9 (AID 2283108)
Chain of human CYP2C9, CYP2C9 (gene 1559) (P11712 whole entry, looked up): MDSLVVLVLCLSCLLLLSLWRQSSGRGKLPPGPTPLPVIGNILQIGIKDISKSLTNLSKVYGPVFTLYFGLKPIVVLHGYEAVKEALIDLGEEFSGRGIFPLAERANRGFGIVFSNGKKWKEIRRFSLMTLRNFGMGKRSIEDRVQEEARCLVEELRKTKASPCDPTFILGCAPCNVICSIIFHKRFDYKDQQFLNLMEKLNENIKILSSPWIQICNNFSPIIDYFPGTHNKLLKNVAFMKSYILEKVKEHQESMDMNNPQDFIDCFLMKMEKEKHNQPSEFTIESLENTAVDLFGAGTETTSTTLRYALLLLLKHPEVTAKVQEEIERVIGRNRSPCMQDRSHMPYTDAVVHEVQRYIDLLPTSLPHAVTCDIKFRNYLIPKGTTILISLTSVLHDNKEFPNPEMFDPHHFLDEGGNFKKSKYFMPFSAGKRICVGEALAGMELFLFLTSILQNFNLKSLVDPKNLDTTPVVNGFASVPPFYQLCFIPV
In short: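 Fluorescence readout of CYP2C9 activity (SF9-expressed human enzyme) at 0.75 h. The primary screen used 10 uM in duplicate, with concentration-response follow-up for actives; acetonitrile was the negative control.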

[9] = biological target: Mitogen-activated protein kinase 3 (Homo sapiens) (UniProt P27361); experiment: NVS_ENZ_hMAPK3: NovaScreen (NVS) Enzymatic Assay for human Mitogen-Activated Protein Kinase 3 (MAPK 3) (AID 2283177)
Chain of Mitogen-activated protein kinase 3 (Homo sapiens) (P27361 whole entry, looked up): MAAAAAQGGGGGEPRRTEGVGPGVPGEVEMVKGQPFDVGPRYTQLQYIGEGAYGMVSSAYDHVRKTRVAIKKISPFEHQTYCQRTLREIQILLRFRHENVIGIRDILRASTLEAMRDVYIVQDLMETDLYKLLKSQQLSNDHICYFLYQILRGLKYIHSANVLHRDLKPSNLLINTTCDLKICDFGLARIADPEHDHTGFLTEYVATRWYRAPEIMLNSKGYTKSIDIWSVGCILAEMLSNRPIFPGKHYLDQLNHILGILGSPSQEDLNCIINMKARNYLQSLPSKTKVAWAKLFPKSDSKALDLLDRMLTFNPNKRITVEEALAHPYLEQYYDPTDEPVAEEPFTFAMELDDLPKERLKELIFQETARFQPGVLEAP
In short: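 Cell-free enzymatic assay with recombinant protein and specific substrate; fluorescence and electrophoretic mobility shift read-out 1 h after dosing. Primary screen duplicate at 25 uM; actives then run in concentration-response up to 50 uM, loss of signal versus DMSO.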

[10] = biological target: Cytochrome P450 3A4 (Homo sapiens) (UniProt P08684); experiment: NVS_ADME_hCYP3A4: NovaScreen (NVS) CYP450-related Enzyme Activity (ADME) Assay for human CYP3A4 (AID 2283110)
Chain of Cytochrome P450 3A4 (Homo sapiens) (P08684 whole entry, looked up): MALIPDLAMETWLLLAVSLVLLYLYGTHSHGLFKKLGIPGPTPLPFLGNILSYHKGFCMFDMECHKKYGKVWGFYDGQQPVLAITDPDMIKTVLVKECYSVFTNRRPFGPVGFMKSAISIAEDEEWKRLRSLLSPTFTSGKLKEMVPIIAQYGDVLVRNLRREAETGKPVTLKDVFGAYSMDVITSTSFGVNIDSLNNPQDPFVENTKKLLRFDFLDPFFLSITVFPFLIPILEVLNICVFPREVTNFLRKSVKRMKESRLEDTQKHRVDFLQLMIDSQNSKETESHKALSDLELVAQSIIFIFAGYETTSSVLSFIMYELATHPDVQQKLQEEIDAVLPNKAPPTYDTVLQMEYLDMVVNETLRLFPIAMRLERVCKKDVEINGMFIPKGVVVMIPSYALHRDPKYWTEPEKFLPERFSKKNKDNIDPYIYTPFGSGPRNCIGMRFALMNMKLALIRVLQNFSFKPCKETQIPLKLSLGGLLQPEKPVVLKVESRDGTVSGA
In short: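 Compounds were first screened in duplicate at 10 uM against recombinant CYP3A4 produced in insect cells, then actives were run in concentration series. Enzyme activity was measured by fluorescence after 0.33 hour, with acetonitrile as baseline.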

`CC1=CC2C3C=CC(C3)C2C1C` (stereo not drawn) was tested, and the AC50 [1] was 13.1 µM (active).

`CCCCCCCCn1sc(Cl)c(Cl)c1=O` was tested, and the AC50 [2] was 8.26 µM (active), the outcome [3] was “inactive” and the outcome [4] was “inactive”.

With `Cc1cc(O)c(C(C)(C)C)cc1C(C)(C)C` the outcome [5] was “inactive”.

For `Brc1nc2ccccc2s1`, the outcome [5] was “inactive”.

`Cc1cc(=O)[nH]c(C(C)C)n1` was tested, and the AC50 [5] was 9.31 µM (active).

In the case of `O=C1c2c(O)ccc(Nc3ccc(CCO)cc3)c2C(=O)c2c([N+](=O)[O-])ccc(O)c21`, the AC50 [2] is reported as 4.49 µM (active), the AC50 [1] is reported as 0.148 µM (active) and the AC50 [6] is reported as 0.129 µM (active). The AC50 [7] was 2.37 µM (active).

With `CC(C)=CCCC(C)O` (stereo not drawn) the outcome [8] was “inactive”.

`CCCCCCCCCCCCCC[P+](CCCC)(CCCC)CCCC` was tested, and the AC50 [9] was 20.2 µM (active).

`C=CCOC(=O)CC(C)C` was tested, and the outcome [5] was “inactive”.

With `C[C@]12CC[C@H]3C(=CCc4cc(O)ccc43)[C@@H]1CCC2=O` the AC50 [2] was 1.95 µM (active).

In the case of `CCC(C)CO` (stereo not drawn), the outcome [6] is reported as “inactive”.

In the case of `O=C1C=CC(=O)N1c1ccc(Cc2ccc(N3C(=O)C=CC3=O)cc2)cc1`, the AC50 [1] is reported as 4.26 µM (active) and the outcome [5] is reported as “inactive”.

For `CC1=CCC2C(=O)OC(=O)C2C1` (stereo not drawn), the outcome [5] was “inactive”.

For `O=C(c1ccccc1)c1ccc(O)cc1O`, the AC50 [7] was 16.5 µM (active) and the outcome [5] was “inactive”.

With `c1ccc(C[P+](c2ccccc2)(c2ccccc2)c2ccccc2)cc1` the AC50 [2] was 1.87 µM (active).

`COC(=O)c1ccc(C=O)cc1` was tested, and the AC50 [10] was 0.00779 µM (active).
